Assay outcomes deposited in PubChem by National Center for Advancing Translational Sciences (NCATS).
HEK cytotox – Cytotoxic Profiling in HEK 293 Cell Line of Diverse Libraries Using Quantitative High-Throughput Screening; HEK 293 viability, ATP luminescence (CellTiter-Glo), 48-72 h; AID 1345083, 2018; hit rate 6.6% among 94,000; Potency, µM (top dose mostly 115 µM), inactives show at the highest dose activity change, negative = cytotoxicity, hits mostly inhibitors; also: nearly all actives have a fitted effect of over 60% in size
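Pintool-delivered compounds were incubated with HEK 293 cells (250 cells/well) at 37 degree Celsius for 48 or 72 hr. ATP-dependent luminescence (CellTiter-Glo) then reported remaining viable cells.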
GPT2 inhibitor – Primary qHTS assay for inhibitors of Glutamate pyruvate transaminase 2 (GPT2); Potency, µM (series often up to 57.7 µM), for the others: at the top dose activity change, negative = inhibition, usual class: inhibitors; hit rate 0.25% among 100,000; AID 1671188, 2021; Alanine aminotransferase 2 (Homo sapiens), Q8TD30; Recombinant GPT2, coupled pyruvate oxidase/HRP Amplex Red fluorescence; also: nearly all actives have a fitted effect of over 60% in size
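Inhibition is scored from Amplex Red fluorescence generated when pyruvate oxidase and HRP act on pyruvate released by GPT2. Reactions contain 10ng/uL enzyme, 250uM a-KG and 2mM L-alanine and run 30 min at room temperature.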
FLuc inh – Firefly luciferase inhibition profiling of diverse chemical library using quantitative high-throughput screening; purified P. pyralis luciferase, luminescence, biochemical; Potency, µM (titrated, usually from 115 µM), actives largely listed as inhibitors; Luciferin 4-monooxygenase (Photinus pyralis), P08659; hit rate 2.5% among 76,000; AID 1347043, 2019; also: nearly all actives have a fitted effect of over 65% in size
Target sequence (P08659 whole entry, looked up): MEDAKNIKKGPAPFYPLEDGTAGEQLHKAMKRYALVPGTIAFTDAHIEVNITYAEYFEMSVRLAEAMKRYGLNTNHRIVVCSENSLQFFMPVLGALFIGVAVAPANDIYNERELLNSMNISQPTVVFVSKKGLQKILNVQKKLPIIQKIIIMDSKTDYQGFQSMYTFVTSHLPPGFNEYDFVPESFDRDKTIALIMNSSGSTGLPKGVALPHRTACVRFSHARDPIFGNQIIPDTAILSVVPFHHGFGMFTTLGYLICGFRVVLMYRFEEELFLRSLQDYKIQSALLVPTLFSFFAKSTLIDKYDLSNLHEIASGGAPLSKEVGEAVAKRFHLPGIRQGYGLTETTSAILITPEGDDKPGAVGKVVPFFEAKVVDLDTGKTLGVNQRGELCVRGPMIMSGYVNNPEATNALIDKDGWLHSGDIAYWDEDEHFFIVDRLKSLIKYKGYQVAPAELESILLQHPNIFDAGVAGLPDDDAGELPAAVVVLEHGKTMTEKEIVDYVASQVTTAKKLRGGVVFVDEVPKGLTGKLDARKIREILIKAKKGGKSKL
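Luminescence read by CCD imaging after purified firefly luciferase (10nM final) was added to substrate buffer holding 10uM D-luciferin and 10uM ATP, pH 7.5, pre-dosed with compound.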
hNpr1 antagonist – Natriuretic polypeptide receptor (hNpr1) antagonism - Primary qHTS | Atrial natriuretic peptide receptor 1 (Homo sapiens), P16066 | HEK293 hNpr1 GloSensor cGMP, ANP-stimulated luminescence | Potency, µM (series often up to 46.3 µM), for inactives: top-dose activity change, negative = inhibition, most hits filed as inhibitors | hit rate 1.6% among 76,000; calls by dose curve; also: nearly all actives have a fitted effect of over 60% in size
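HEK293 cells stably expressing human Npr1 and cGMP GloSensor pGS-40F, loaded 2 h with 2% GloSensor reagent, given compound 30 min at room temperature. Luminescence read before and 20 min after 0.1 nM hNppA.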
NIH3T3 tox – Cytotoxic Profiling in NIH 3T3 Cell Line of Diverse Libraries Using Quantitative High-Throughput Screening; NIH 3T3 viability, CellTiter-Glo ATP luminescence, 48-72 h; Potency, µM (series often up to 96.7 µM), without a hit: at the highest dose activity change, negative = cytotoxicity, usual class: inhibitors; hit rate 4.3% among 94,000; AID 1345082, 2018; also: nearly all actives have a fitted effect of over 55% in size
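First NIH 3T3 cells are plated at 400 cells/well; next compound is pinned in; then plates incubate 48 or 72 hr at 37 °C; finally CellTiter-Glo is added and luminescence read after 10 min.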
* hit, by the source's call; i = inactive; ? = inconclusive; . = no result shown; [ ] = another dose, or the depositor's remark. A selection: hits, their analogues and other compounds. The true share with any hit is near 10%. Unless noted, calls follow the shape of the dose curve; as a rule, active = well fitted curve in the direction sought with a large enough effect; inconclusive = small, poorly fitted or top-dose-only effect, or another doubt; inactive = no such curve, though single readings can be large; an effect the other way counts as inactive or inconclusive. % is scaled to controls: 0 for no effect and ±100 for the full control effect; potency is read from the fitted curve at half-maximal effect.

SMILES	HEK cytotox	GPT2 inhibitor	FLuc inh	hNpr1 antagonist	NIH3T3 tox
CC1=CC2/C=C(\C)CCCC(O)/C=C/C(=O)OC23C(=O)NC(CC(C)C)C3C1C (stereo unspecified)	.	4.2%[27.3 µM]	.	.	.
O=C(NC[C@H]1C[C@@H]2CCN1C[C@@H]2CN1CCN(c2ccc(F)cc2)CC1)Nc1cccc(F)c1	28.2µM*	-2.7%	i	-19.0%	22.4µM*
CC(=O)NC[C@H]1C[C@@H]2CCN1C[C@@H]2c1cc(-c2cccs2)nc(C)n1	?	-19.9%[88.5 µM]	i	-13.7%[70.6 µM]	?
Cc1sc2c(c1C)C(c1ccc(Cl)cc1)=NC(CC(=O)OC(C)(C)C)c1nnc(C)n1-2 (stereo unspecified)	.	-1.2%	.	.	.
COc1cc2c(cc1OCc1ccccc1)N(C(=O)c1cccc3[nH]ccc13)CC21CCN(C)CC1	?	-2.1%	i	1.0%	20µM*
CC(=O)O[C@H]1C[C@@H](C)O[C@H]2O[C@@H]3CC4CC[C@@H]5C(CC[C@]6(C)[C@@H](C7=CC(=O)OC7)CC[C@]56O)[C@@]4(C=O)C[C@H]3O[C@]21O (stereo partly specified)	.	i	.	.	.
COc1cc2c(cc1OCc1ccccc1)NC(=O)C21CCN(c2cnccn2)CC1	63.1µM*	2.0%[88.5 µM]	i	-26.9%[70.6 µM]	79.4µM*
Cc1nc(-c2ccc(N(C)C)cc2)cc([C@H]2CN3CC[C@H]2C[C@@H]3CNC(=O)N2CCOCC2)n1	?	i	i	-0.2%	?
Cc1ccccc1-c1ccc2n(c1=O)C[C@H]1C[C@@H]2CN(Cc2cccs2)C1	70.8µM*	-0.9%[88.5 µM]	i	?	?
CCOC(=O)[C@H]1CN(C(=O)OCC(C)(C)C)[C@]2(C)C(=O)N(CC3CC3)c3ccccc3[C@H]12	?	-0.8%[27.3 µM]	.	.	?
Cc1nc(-c2ccccc2Br)cc([C@H]2CN3CC[C@H]2C[C@@H]3CNC(=O)Nc2ccccc2)n1	79.4µM*	i	?	0.2%	?
N#Cc1cccc(NC(=O)NC[C@H]2C[C@@H]3CCN2C[C@@H]3CN2CCN(c3ccccc3)CC2)c1	?	-1.9%	i	-16.2%	22.4µM*
COc1cc2c(cc1OCc1ccccc1)NC(=O)C21CCN(c2nc(C)cnc2C)CC1	35.5µM*	-10.5%	i	-23.2%	?
COc1cc2c(cc1OCC1CC1)NC(=O)C21CCN(C(=O)c2ccccc2)CC1	?	-5.9%[88.5 µM]	i	4.3%[70.6 µM]	?
CCOC(=O)[C@H]1CN(C(=O)c2cccs2)[C@]2(C)C(=O)N(CC3CC3)c3ccccc3[C@H]12	?	i	.	.	?
CC(=O)c1ccc(NC(=O)NC[C@H]2C[C@@H]3CCN2C[C@@H]3c2cc(-c3ccco3)nc(C)n2)cc1	79.4µM*	1.8%	i	6.2%	?
Cc1nc(-c2ccc(C(F)(F)F)cc2)cc([C@H]2CN3CC[C@H]2C[C@@H]3CNC(=O)C2CC2)n1	?	0.6%	i	3.4%	?
O=c1c(-c2cccs2)ccc2n1C[C@H]1C[C@@H]2CN(Cc2cc3ccccc3o2)C1	89.1µM*	i	i	-19.8%[70.6 µM]	?
Cc1nc(-c2ccc(N(C)C)cc2)cc([C@H]2CN3CC[C@H]2C[C@@H]3CNCc2cccc(C#N)c2)n1	25.1µM*	i	?	-20.8%	28.2µM*
COC(=O)N1CCN(C(=O)Cc2ccc(Cl)c(Cl)c2)[C@@H](CN2CCCC2)C1	.	3.9%	.	.	.
COC[C@H]1CCCN1C[C@H]1CN2CC[C@H]1C[C@@H]2CNC(=O)c1ccc(C(F)(F)F)cc1	?	i	i	-0.8%[70.6 µM]	?
CC(=O)c1ccc(NC(=O)NC[C@H]2C[C@@H]3CCN2C[C@@H]3c2cc(-c3cccs3)nc(C)n2)cc1	89.1µM*	-2.1%	i	-2.0%	?
Cc1nc(-c2ccco2)cc([C@H]2CN3CC[C@H]2C[C@@H]3CNC(=O)C2CC2)n1	-4.5%[172 µM]	-13.1%[88.5 µM]	i	1.0%[70.6 µM]	-0.3%[174 µM]
COc1ccc(CCNCc2ccc(OC)c3ccccc23)cc1	.	i	.	.	.
Cc1ccccc1-c1ccc2n(c1=O)C[C@H]1C[C@@H]2CN(C(=O)CCC(=O)O)C1	-9.0%[172 µM]	?	i	3.0%[70.6 µM]	0.9%[174 µM]
SMILES	HEK cytotox	GPT2 inhibitor	FLuc inh	hNpr1 antagonist	NIH3T3 tox
COc1cc2c(cc1OCc1ccccc1)N(C(=O)c1c[nH]c3ccccc13)CC21CCN(C)CC1	22.4µM*	?	i	-3.8%	20µM*
Cc1ccc(-n2cccc2CC(=O)N2CCN(C3CCN(C)CC3)CC2)cc1	-24.9%	4.0%	i	-0.3%	-16.6%
COc1ccc(CC(=O)N2CCN(Cc3ccccc3-c3ccc(C)c(Cl)c3)CC2)cc1	?	i	.	.	?
CN1CCC[C@@H]1Cc1c[nH]c2ccc(Nc3ncccc3[N+](=O)[O-])cc12	.	-13.6%	.	.	.
COc1cc2c(cc1OCc1ccccc1)N([S+](=O)([O-])c1cn(C)cn1)CC21CCN(C)CC1	?	i	i	-2.0%	?
Cc1nc(-c2ccc(N(C)C)cc2)cc([C@H]2CN3CC[C@H]2C[C@@H]3CNC(=O)C(C)(C)C)n1	56.2µM*	i	i	1.3%[70.6 µM]	89.1µM*
CCCCn1cc(C(=O)c2cccc3ccccc23)c2ccccc21	.	-9.3%	.	.	.
CCOC(=O)[C@H]1CN(C(=O)COc2ccccc2)[C@]2(C)C(=O)N(CC3CC3)c3ccccc3[C@H]12	?	1.8%[27.3 µM]	.	.	?
CC(=O)c1cccc(NC(=O)NC[C@H]2C[C@@H]3CCN2C[C@@H]3c2cc(-c3cccs3)nc(C)n2)c1	22.4µM*	-6.6%	i	-2.0%	31.6µM*
COc1cc2c(cc1OCc1ccccc1)N(C(=O)c1cc3ccccc3[nH]1)CC21CCN(C)CC1	20µM*	-3.0%	i	-1.3%	22.4µM*
Cc1nc(-c2cccs2)cc([C@H]2CN3CC[C@H]2C[C@@H]3CNC(=O)c2ccc(N(C)C)cc2)n1	35.5µM*	4.1%	i	0.7%	22.4µM*
COC[C@H]1CCCN1C[C@H]1CN2CC[C@H]1C[C@@H]2CNC(=O)c1ccc(N(C)C)cc1	?	i	i	0.4%[70.6 µM]	70.8µM*
O=C(O)COCC(=O)N1C[C@@H]2C[C@H](C1)c1ccc(-c3cc4ccccc4s3)c(=O)n1C2	-8.1%	-16.1%	?	3.1%	-9.4%
Cc1nc(-c2ccc(N(C)C)cc2)cc([C@H]2CN3CC[C@H]2C[C@@H]3CNC(=O)C2CC2)n1	70.8µM*	3.3%[88.5 µM]	i	-2.3%[70.6 µM]	100µM*
